# Shown is part of a subset that was picked to be rich in hits.
# mut p53 react: re-activators of the mutant p53 pathway | actives 1.5% (n = 28,000) | activation, % at 9.98 µM | SW480 PUMA-promoter luciferase, p53 mutant reactivation; in the data active means activation above about 52%
# STK33 kin inh: human STK33 kinase inhibition; ADP-Glo luminescence, MBP substrate; inhibition, % at 12.5 µM; actives 0.44% (n = 27,000); in the data active means inhibition above about 20%
# NOMO-1 viab: STK33 inhibitor candidate reducing NOMO-1 cell viability; NOMO-1 AML viability, CellTiter-Glo luminescence, 72 h; inhibition, % (no concentration beside the values); actives 7.5% (n = 37,000); AID 2330; in the data active means inhibition above about 80%
# MITF inhib: blocks MITF activity; inhibition, % (test concentration not listed); actives 0.28% (n = 37,000); TRPM1 promoter luciferase, luminescence, 24 h; in the data active means inhibition above about 85%;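 further: human melanocyte line stably carrying TRPM1 promoter luciferase reporter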
# An asterisk follows results filed as active; ? = inconclusive; . = not tested or not shown; ! = a repeat was not active.
SMILES,mut p53 react,STK33 kin inh,NOMO-1 viab,MITF inhib
C[C@H](CO)N1C[C@H](C)[C@H](CN(C)Cc2ccccc2)Oc2c(NC(=O)Nc3ccc(F)cc3)cccc2C1=O,.,.,63,16
c1ccc(-c2noc(COc3cccc4ccccc34)n2)nc1,87*,-1,23,-111
C[C@@H]1CN([C@H](C)CO)C(=O)c2cc(NS(=O)(=O)c3ccc(Cl)cc3)ccc2O[C@H]1CN(C)Cc1ccc(C(F)(F)F)cc1,.,.,123*,-16
Cc1oc2c(c1C(=O)NCc1ccccc1)C(=O)c1ccccc1C2=O,.,.,140*,58
C[C@@H]1CCCCO[C@H](CN(C)Cc2ccc(Cl)c(Cl)c2)[C@@H](C)CN([C@H](C)CO)C(=O)c2cc(NS(=O)(=O)c3ccc(F)cc3)ccc2O1,.,1,61,16
O=C(CNC(=O)c1cn(-c2ccccc2)nc1-c1ccccc1)c1ccccc1,121*,-1,6,-75
CCc1ccc(OCC(=O)Nc2ccc(-c3nc4ccccc4o3)c(O)c2)cc1,59*,-1,5,-27
COc1cccc(-c2nn(-c3ccccc3)cc2C(=O)NCC(=O)O)c1,-11,-4,-1,9
COc1ccc(CN(C)C[C@H]2Oc3ccc(NC(=O)CCCCCC(=O)Nc4ccccc4N)cc3CC(=O)N([C@@H](C)CO)C[C@@H]2C)cc1,.,.,42,10
CC1(C)C(=O)C=C[C@@]2(C)C1C=C[C@]1(C)C2CC[C@@]2(C)[C@H](c3ccoc3)OC(=O)C3OC321 (some centres not stated),.,8,107*,101*
C[C@H](CO)N1C[C@H](C)[C@H](CN(C)Cc2ccc(Oc3ccccc3)cc2)Oc2c(NS(=O)(=O)c3ccc(F)cc3)cccc2C1=O,.,.,84*,37
Cc1ccc(NC(=O)CSc2nnc(-c3ccc(Cl)cc3Cl)n2-c2ccccc2)cc1,6,-2,22,5
O=c1cc(-c2ccccc2)oc2cccc(O)c12,.,15,28,-65
Cc1ccc(NC(=O)CSC2CC(=O)N(c3ccc(Cl)cc3)C2=O)cc1 (configuration not stated),9,-3,-36,-14
COc1ccc(C2CC(=O)c3c(O)cc(O)cc3O2)cc1O (configuration not stated),63*,3,5,-50
Cc1ccc(C)c(NC(=O)CSc2nnc(-c3ccncc3)n2-c2ccc(F)cc2)c1,-19,-2,0,-4
O=C1NCc2c1c1c3ccccc3[nH]c1c1[nH]c3ccccc3c21,-10,64*,97*,30
COc1ccc(OC)c(NC(=O)Cn2cnc3sc(C)c(-c4ccccc4)c3c2=O)c1,-2,8,13,9
CCCc1ccc(-c2cc(C(=O)NCc3cccnc3)c3ccccc3n2)cc1,106*,0,46,-65
COc1ccccc1CN=c1c([N+](=O)[O-])nn(-c2ccccc2)n1O,16,0,38,47
OC(c1ccccc1)C1CCN(CCc2ccccc2)CC1 (configuration not stated),0,.,.,.
C[C@@H]1CN([C@H](C)CO)C(=O)Cc2cc(NC(=O)Nc3cccc4ccccc34)ccc2O[C@@H]1CN(C)Cc1ccc(Oc2ccccc2)cc1,.,-7,111*,14
C=C1[C@H](OC(=O)C(C)CC)[C@@H](OC(=O)C(C)C)[C@@H](O)C(C)(C)/C=C\[C@H](C)C(=O)[C@@]2(O)C[C@H](C)[C@H](O)[C@@H]2[C@H]1OC(=O)C(C)CC (some centres not stated),.,-9,60,-44
COc1ccc(CN2C(=O)C(O)(CC(=O)c3ccc(Cl)s3)c3ccccc32)cc1OC (configuration not stated),-7,1,109*,1
C[C@H]1CN([C@@H](C)CO)C(=O)c2cccc(NC(=O)CCCCCC(=O)Nc3ccccc3N)c2O[C@H]1CN(C)Cc1ccc(C(F)(F)F)cc1,.,.,100*,35
SMILES,mut p53 react,STK33 kin inh,NOMO-1 viab,MITF inhib
CC1(C)CC(=O)C2=C(C1)N(CCCN1CCOCC1)C(=O)C2(NC(=O)c1ccccc1)C(F)(F)F (configuration not stated),-14,-2,-1,-6
CC(=O)NCCCN(CCCCN(CCCNC(=O)/C=C/c1ccc(O)cc1)C(C)=O)C(=O)/C=C/c1ccc(O)cc1,36,40*,-1,-62
CN(C)c1ccc(/C=C2\C(=O)Nc3ccccc32)c2ccccc12,-20,3,86*,29
COC(=O)CN(c1cccc(C)c1)S(=O)(=O)c1ccc(Cl)c(Cl)c1,2,4,8,-8
N#Cc1cc(C#N)c(SCC(=O)NCc2ccco2)nc1N,.,.,?,-6
O=C(CSc1nnc(-c2ccc([N+](=O)[O-])cc2)n1-c1ccccc1)Nc1ccc(Cl)cc1,4,-1,6,-21
C[C@@H]1CN([C@@H](C)CO)C(=O)Cc2cc(NC(=O)Nc3ccc(C(F)(F)F)cc3)ccc2O[C@@H]1CN(C)C(=O)Nc1ccccc1,.,2,112*,21
CC1(C)CC[C@]2(C(=O)O[C@@H]3O[C@H](CO)[C@@H](O)[C@H](O)[C@H]3O)CC[C@]3(C)C(=CCC4[C@@]5(C)CC[C@H](O[C@@H]6O[C@H](C(=O)O)[C@@H](O[C@@H]7O[C@H](CO)[C@@H](O)[C@H](O)[C@H]7O)[C@H](O)[C@H]6O[C@@H]6O[C@H](CO)[C@@H](O)[C@H](O)[C@H]6O)C(C)(C)C5CC[C@]43C)C2C1 (some centres not stated),-2,-1,9,-5
